Reference: PubChem BioAssay (Tox21)
Values joined by “and” are separate entries in the source; they are usually repeats but may differ in a detail not shown here. Equal entries are not always repeated. Records with an inconclusive call do not appear. Where a call stands in place of a potency, no number is given. Active and inactive are the calls of the source. The call rests on the fitted dose curve; in most records, active means well fitted curve in the direction sought with a large enough effect in the repeat runs; inconclusive means weak or mixed curves; inactive means no such curve, though single readings can be large; an effect the other way counts as inactive or inconclusive.

Experiment: qHTS assay to identify small molecule antagonists of the retinoic acid receptor (RAR) signaling pathway (AID 1159552; further: nearly all actives have a fitted effect of over 50% in size)
Conditions: C3RL4 RARE luciferase reporter, retinol-stimulated, 6 h; series mostly up to 92.4 µM
Summary of the method: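 Readout: luciferase luminescence, 30 min post-reagent at RT. Setup: C3RL4 RARE reporter cells, compounds plus retinol 1 uM final, 6 hr incubation at 37 C and 5% CO2.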

SMILES	Potency
Cc1ccc(S(=O)(=O)Oc2ccc(N=Nc3ccc(-c4ccc(N=Nc5c(O)ccc6cc(S(=O)(=O)O)cc(S(=O)(=O)O)c56)c(C)c4)cc3C)cc2)cc1	inactive
CCN(CC)C(=O)Nc1ccc(OCC(O)CNC(C)(C)C)c(C(C)=O)c1 (stereo not drawn)	inactive
OCC(CO)N[C@H]1C[C@](O)(CO)[C@@H](O)[C@H](O)[C@H]1O	inactive
CCC(C)(Oc1ccc(C2(c3ccc(OC(C)(CC)C(=O)O)cc3)CCCCC2)cc1)C(=O)O (stereo not drawn)	inactive
CC(C)(C)c1ccccc1	inactive
O=C(O)c1cccc(C(=O)O)c1	inactive
C/C=C/c1ccc(OCC)c(O)c1	inactive
O=C(O)Cn1cnnn1	inactive
CCc1cc(C(C)(C)C)c(O)c(C(C)(C)C)c1	inactive
O=C(O)c1cn(-c2ccc(F)cc2)c2cc(N3CCNCC3)c(F)cc2c1=O	inactive
O=C(O)CCc1ccccc1	inactive

Experiment: qHTS assay to identify small molecule agonists of the retinoic acid receptor (RAR) signaling pathway (AID 1159553); further: potency means the concentration at half of the fitted maximal effect
Conditions: C3RL4 RARE luciferase reporter, agonist, 6 h; series mostly up to 73.3 µM
Summary of the method: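 C3RL4 cells carrying a RARE luciferase reporter were plated overnight at 37 C, then exposed to compounds in DMSO for 6 hr at 37 C and 5% CO2. Luminescence was read 30 min after luciferase reagent addition at room temperature.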

SMILES	Potency
CC(=O)CC(=O)Nc1ccc2[nH]c(=O)[nH]c2c1	inactive
CC(C)CCCCCCc1ccc(O)cc1	inactive
COc1ccc(COC(C)=O)cc1	inactive
CCc1ccc(C(c2ccc(CC)cc2)C(Cl)Cl)cc1	inactive
Cc1cccc2n[nH]nc12	inactive
C=CC(=O)OCCCCCCCC	inactive
CCCCN(CCO)CCCC	inactive
CCCCC/C=C/CC1CC(=O)OC1=O (stereo not drawn)	inactive
Nc1nc2ccccc2[nH]1	inactive
O=C1Nc2ccccc2C1(c1ccc(O)cc1)c1ccc(O)cc1	inactive
CC(=O)Nc1ccc(C(=O)CCl)cc1	inactive
CCC[C@H](N[C@@H](C)C(=O)N1[C@H](C(=O)O)C[C@@H]2CCCC[C@@H]21)C(=O)OCC	inactive
CC1=CC(=O)c2ccccc2C1=O	inactive
O=C(OCc1ccccc1)c1ccc(O)cc1	6.86 µM (active) and 11.9 µM (active)
C=CS(=O)(=O)O	inactive
CCCCCCCCCCCCCCCCCl	inactive
O=Cc1ccc(Cl)cc1	inactive
CCC(CO)(CO)COCC(CC)(CO)CO	inactive
CCCC(=O)c1ccccc1	inactive

SMILES	Potency
c1ccc2cc3c(ccc4ccccc43)cc2c1	2.74 µM (active) and 3.86 µM (active)
CCOc1ccc2c(c1)C(C)=CC(C)(C)N2	54.2 µM (active) and 61.1 µM (active)
Cc1cccc(O)c1C	inactive
C#CC(C)(CC)OC(=O)c1ccccc1C(=O)O (stereo not drawn)	inactive
CC1=C(C=O)C(C)(C)CC=C1	inactive
CO[Si](OC)(OC)c1ccccc1	inactive
CC(C)(C)NCC(O)COc1ccccc1OCC1CCCO1 (stereo not drawn)	inactive
Cc1ccc(S(=O)(=O)Oc2ccc(N=Nc3ccc(-c4ccc(N=Nc5c(O)ccc6cc(S(=O)(=O)O)cc(S(=O)(=O)O)c56)c(C)c4)cc3C)cc2)cc1	inactive
CCN(CC)C(=O)Nc1ccc(OCC(O)CNC(C)(C)C)c(C(C)=O)c1 (stereo not drawn)	inactive
OCC(CO)N[C@H]1C[C@](O)(CO)[C@@H](O)[C@H](O)[C@H]1O	inactive
CCC(C)(Oc1ccc(C2(c3ccc(OC(C)(CC)C(=O)O)cc3)CCCCC2)cc1)C(=O)O (stereo not drawn)	inactive
CC(C)(C)c1ccccc1	inactive
O=C(O)c1cccc(C(=O)O)c1	inactive
C/C=C/c1ccc(OCC)c(O)c1	54.5 µM (active)
O=C(O)Cn1cnnn1	inactive
CCc1cc(C(C)(C)C)c(O)c(C(C)(C)C)c1	inactive
O=C(O)c1cn(-c2ccc(F)cc2)c2cc(N3CCNCC3)c(F)cc2c1=O	inactive
O=C(O)CCc1ccccc1	inactive
